Assay outcomes (PubChem BioAssay)
In the library only some 3.6% were active in any assay of this set; here they are far more common.
Pf apPOL inh = Pf-apPOL inhibitors, biochemical, fluorescence; Recombinant Pf-apPOL, molecular beacon fluorescence, 1.5 h; inhibition, % at 10 µM; 210,000 tested, 0.25% active
mHTT CaM bind = mutant huntingtin-calmodulin interaction inhibitors – biochemical, AlphaScreen, primary screen; inhibition, % at 15 µM; AID 1671202, 2021; P42858; AlphaScreen His-mHTT/GST-CaM binding, luminescence; 190,000 tested, 3.6% active;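 also: 0% = both proteins with DMSO and 100% = one protein alone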
The depositor's hits bear a star; i = inactive; / = no result shown. Rule as the data show it: active = inhibition above about 50%; inactive = the rest.

SMILES	Pf apPOL inh	mHTT CaM bind
CCO/C=C1\c2cc([N+](=O)[O-])ccc2-c2c1cc([N+](=O)[O-])cc2[N+](=O)[O-]	-5	74*
Cc1cccc(CC(=O)N2CC3CC(NC(=O)c4cccnc4)C2C3)c1 (stereo unspecified)	0	2
COc1ccc(CSc2nnc(-c3ccco3)n2-c2ccccc2)cc1F	-28	2
Cc1nc2c(C(=O)NC3CCCC3)cnn2c(C)c1Cc1cccc(Br)c1	0	10
Oc1ccccc1-c1cc(-c2ccccc2)n[nH]1	-248	35
Cc1ccc(S(=O)(=O)N=C2C=CC(=O)C(Br)=C2)cc1	-4	59*
COc1cc(C(=O)Nc2nc3ccccc3n2C)cc(OC)c1OC	-10	57*
CCc1csc2nc(C)c(NC(=O)CC(C)C)c(=O)n12	-1	-6
OC(C#CC12CC3CC(CC(C3)C1)C2)c1cccnc1 (stereo unspecified)	-1	43
COc1ccc(C2CC(c3c(-c4ccccc4)c4cc(Br)ccc4[nH]c3=O)=NO2)cc1 (stereo unspecified)	6	15
Cn1cccc1C(=O)N1CCCC(c2nncn2C)C1 (stereo unspecified)	2	-1
CCCC(=O)c1cc2c(cc1[N+](=O)[O-])OCCO2	-5	1
Cc1cc2c(c(C)c1Cl)[C@H](c1ccc3c(c1)OCO3)C[C@@H](c1ccccc1)O2	-7	10
COc1ccc(C2/C=C\CN(Cc3ccco3)[C@@H](C)C(=O)N2Cc2ccc(F)cc2)cc1 (stereo partly specified)	-6	93*
CCCN(C)C(=O)c1ccccc1N1CCC(N)CC1	1	7
COc1ccccc1N(CC(=O)Nc1ccc(Br)c(C)c1)S(C)(=O)=O	-7	69*
CCOc1ccc2cc(-c3csc(CC#N)n3)c(=O)oc2c1	-2	-21
COc1ccccc1NC(=O)c1c(NCc2cccnc2)sc2c1CCC2	-17	74*
Cc1nc(C)c(Cc2ccc(Cl)cc2)c(N2CCN(S(C)(=O)=O)CC2)n1	-3	22
O=C1CSC(c2cn(-c3ccccc3)nc2-c2ccccc2)N1Cc1ccco1 (stereo unspecified)	-3	59*
O=c1cc(-c2ccccc2Cl)oc2ccc([N+](=O)[O-])c(O)c12	-5	5
Cc1cccc(Oc2ccc(N3C(=O)C=CC3=O)cc2)c1C	-9	49
Cc1cccc(C)c1NC(=O)c1cc2ccccc2c(=O)o1	-14	-7
O=C(c1ccccc1Cl)N1CCN(c2cccc(Cl)c2)CC1	-3	45
COc1ccc(C(=O)Nc2cc(Cl)ccc2OC)cc1	-5	-13
SMILES	Pf apPOL inh	mHTT CaM bind
CC1(C)CC(=O)C2=C(C1)Nc1nc(-c3cccc(Cl)c3)nn1C2c1ccc2c(c1)OCO2 (stereo unspecified)	-2	61*
CC1(C)CC(=O)C2=C(C1)N=C1c3ccccc3C(=O)C1C2c1ccccc1Cl (stereo unspecified)	11	13
O=C(Nc1ccc(F)cc1)N1CC2CCCN2c2ccccc21 (stereo unspecified)	4	14
COc1ccccc1C1=N/C(=C\c2cccc(Br)c2)C(=O)O1	-5	-1
Clc1nc(C(Cl)(Cl)Cl)nc2ccccc12	2	100*
CCOC(=O)c1ccccc1NC(=O)CN1CC(c2nc(-c3cccs3)no2)C1	-3	-11
COc1ccc(OC)c(Nc2ncc3c(n2)CCN(CCc2ccccc2)C3)c1	-3	59*
COc1ccc(CNc2ccc(F)c(Cl)c2)cc1C	-4	-17
CC1(C)CC(=O)C2=C(C1)Nc1nc(-c3ccc(O)cc3)nn1C2c1ccccc1 (stereo unspecified)	0	-9
CN(CCCNC(=O)C1CCCN(c2ccc(N3CCOCC3)nn2)C1)c1ccccc1 (stereo unspecified)	-5	55*
CC(NC(=O)c1cn2c(n1)CCCC2)c1ccc(F)cc1 (stereo unspecified)	-8	10
O=c1oc2ccccc2cc1-c1cccc(N=Cc2ccccc2O)c1	-3	6
Cc1ccc(S(=O)(=O)N2CCC(CCNC(=O)Nc3cccc(C)c3)CC2)cc1	2	39
COc1ccccc1NC(=O)c1c(NCc2ccccn2)sc2c1CCCC2	-16	50*
O=C(Nc1cccc(F)c1)N1CCC2(CC1)Nc1ccccc1-n1cccc12	2	71*
COc1cc(/C=C2\SC(=O)N(Cc3ccc(F)cc3)C2=O)c(Br)cc1O	0	75*
CSc1cccc(NC(=O)C2CCCN(C(=O)Cc3cccc4ccccc34)C2)c1 (stereo unspecified)	0	12
COc1ccc(-c2c3c(=O)n(C)c(=O)n(C)c3cn2-c2cc(C)c(C)cc2N)cc1	68*	50
